# Source: PubChem BioAssay (National Center for Advancing Translational Sciences (NCATS))
# Resorufin fluor: qHTS Assay for Spectroscopic Profiling in Resorufin Spectral Region | Compound fluorescence, resorufin region 547/598 nm, buffer; hits give high values | max dye-equivalent concentration, M | actives 0.04% (n = 59,000)
#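 Read-out: intrinsic compound fluorescence at ex 547/em 598 nm after 15 min at RT in pH 8.0 Tris (100 mM). Values expressed as resorufin-equivalent concentration from per-plate standard series.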
# Rhodamine autofl: qHTS Assay for Spectroscopic Profiling in Rhodamine Spectral Region; actives 0.05% (n = 59,000); AID 594, 2007; Rhodamine-region fluorescence, 547/598 nm, Tris buffer; hits give high values; max dye-equivalent concentration, M; in the data active = max dye-equivalent concentration above about 11 nM; inconclusive = between about 1.1 nM and that limit
#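 Steps: pin-transfer compounds into pH 8.0 Tris (100 mM), hold 15 min at room temperature, image with a 547/598 nm filter pair, and convert intensities to rhodamine-equivalent concentration using a six-point on-plate rhodamine series.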
# A647 autofl: qHTS Assay for Spectroscopic Profiling in A647 Spectral Region; Compound fluorescence, A647 channel (570/671 nm), Tris buffer; max dye-equivalent concentration, M; 59,000 tested, under 10 active;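 note: values scaled relative to a standard on each plate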
#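 Compound fluorescence was measured in 100 mM Tris buffer, pH 8.0, after 15 min at room temperature, using 570 nm excitation and 671 nm emission filters. Signal was normalized to a per-plate Alexa 647 standard curve and expressed as dye-equivalent concentration at each compound concentration.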
# Fluorescein fluor: qHTS Assay for Spectroscopic Profiling in Fluorescein Spectral Region | max fluorescein-equivalent concentration, M | actives 0.91% (n = 59,000) | AID 593, 2007 | Compound autofluorescence, 480/540 nm, fluorescein-equivalent; hits give high values; in the data active = max fluorescein-equivalent concentration above about 10 nM; inconclusive = between about 1.1 nM and that limit
#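 Compounds were pin-transferred into 100 mM Tris buffer, pH 8.0, and incubated 15 min at room temperature. Fluorescence was read at 480 nm excitation/540 nm emission. Signals were normalized to an on-plate six-point fluorescein standard curve as dye-equivalent concentration.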
# Texas Red fluor: qHTS Assay for Spectroscopic Profiling in Texas Red Spectral Region; max dye-equivalent concentration, M; Compound fluorescence, Texas Red channel, 547/618 nm; hits give high values; actives 0.06% (n = 59,000); in the data active = max dye-equivalent concentration above about 10 nM; inconclusive = between about 1.1 nM and that limit
#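 Dye-equivalent concentrations come from scaling compound signal (ex 547, em 618 nm) to six Texas Red standard concentrations run on every plate, after 15 min room-temperature incubation in pH 8.0 Tris (100 mM).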
# A488 fluor: qHTS Assay for Spectroscopic Profiling in A488 Spectral Region | max dye equivalency, M | actives 0.1% (n = 59,000) | compound autofluorescence, A488 spectral region, dye equivalency; Compound Type: qHTS ECL - MLSMR
#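 Readout is A488 dye-equivalent concentration, calibrated by a per-plate six-point Alexa 488 series. Compounds in 100 mM Tris buffer pH 8.0 were incubated 15 min at room temperature. Plates were imaged using 480 nm excitation/540 nm emission filters.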
# * = called active by the depositor; i = inactive; ? = inconclusive. Sampled rows, rich in hits. Any-hit rate of the full collection: about 0.9%. Unless noted, the rule behind the calls is not given here.
SMILES,Resorufin fluor,Rhodamine autofl,A647 autofl,Fluorescein fluor,Texas Red fluor,A488 fluor
CCCCNC(=O)C(C#N)c1nc2ccccc2nc1N1CCCC1 (stereo not given),i,i,1e-09,2.26e-07M*,i,1.2e-08M*
CN1CCC2(CC1)C1CN(C)CC=C1C(C#N)=C(N)C2(C#N)C#N (stereo not given),i,i,2.1e-09,5.96e-08M*,i,?
Cc1nnc2sc(-c3ccc(NC(=O)c4cccnc4)cc3)nn12,i,i,4.89e-08,?,?,i
CN1CCC(OC(=O)COc2ccc(C(C)(C)C)cc2)CC1,i,i,1e-09,2.99e-08M*,i,?
COc1ccc(CNC(=O)c2cc3c(=O)n4ccccc4nc3n(Cc3ccco3)c2=N)cc1,i,i,3.68e-08,1.95e-08M*,i,i
O=C1O[C@H](CN2CCOCC2)CN1/N=C\c1ccc([N+](=O)[O-])o1,i,i,1.1e-09,?,i,i
Cc1cc2nc3c(=O)[nH]c(=O)nc-3n(CC(O)C(O)C(O)CO)c2cc1C (stereo not given),?,?,1e-09,7.8e-07M*,i,3.12e-08M*
O=C1OCCN1/N=C\c1ccc([N+](=O)[O-])o1,i,i,1.87e-08,3.11e-08M*,?,i
CCCn1c(O)c(CN2CCCCC2)c(C)c(C#N)c1=O,i,i,1.4e-09,1.49e-08M*,?,i
COc1ccc(C(=O)N2CCC3(CCCN(c4cccc(-c5ccccc5)c4)C3)CC2)cc1,i,i,1.64e-08,1.38e-08M*,i,i
N.N.N.N.N.N.N.N.N.N.N.N.N.N.O.O.[Ru].[Ru].[Ru],i,i,4.4e-09,i,?,i
CCN1C(=S)SC(=O)C1=C1C=C(C)N(CCO)C(C)=C1,i,i,1e-09,?,i,i
COc1cc(N2C(=O)NC3CC2(C)Oc2ccccc23)cc(OC)c1OC (stereo not given),i,i,4.23e-08,i,i,i
Nc1cc(C(=O)O)[nH]c(=O)n1,i,i,6.4e-09,1.07e-08M*,i,i
c1ccc2c(-n3ccnc3)nc(-c3ccoc3)nc2c1,i,i,1e-09,i,i,i
Cc1ccc(Cn2c(=N)c(C(=O)NCc3ccco3)cc3c(=O)n4ccccc4nc32)cc1,i,i,1.7e-08,?,i,i
N.N.O=C(O)C1(C(=O)O)CCC1.[Pt],i,i,6.02e-08,?,i,i
COc1ccc(O)c(C(=O)c2cc(C#N)c(=O)n(CCN3CCOCC3)c2)c1,i,i,1e-09,i,i,i
COc1ccc(CSc2nnc(C)n2N)cc1,i,i,2.46e-08,2.3e-08M*,i,i
C=CCNC(=O)C(C#N)c1nc2ccccc2nc1N1CCN(Cc2ccccc2)CC1 (stereo not given),i,i,1e-09,5.57e-08M*,i,?
Brc1ccc(-c2nnc3sc(CN4CCC5(CC4)OCCO5)cn23)cc1,i,i,3.3e-09,1.14e-08M*,i,i
CO[C@@H](NC(N)=O)C(=O)O,i,i,1e-09,?,?,i
CC(C)(CCC(C)(C)c1ccccc1)c1ccccc1,i,i,5.1e-09,i,i,i
Cc1nccn1-c1c2c(c(C#N)c3nc4ccccc4n13)CCCC2,i,i,2.06e-08,1.4e-08M*,?,i
N#CC1=C(N)N2C(=C(C#N)C1c1ccccc1)Sc1ccccc12 (stereo not given),i,i,4.65e-08,4.21e-08M*,i,?
SMILES,Resorufin fluor,Rhodamine autofl,A647 autofl,Fluorescein fluor,Texas Red fluor,A488 fluor
C=CCOc1cccc(C2C(C(=O)c3ccc(C)o3)=C(O)C(=O)N2c2nccs2)c1 (stereo not given),i,i,1.88e-08,3.62e-08M*,i,?
COCCn1c(=O)c(-c2ccc(OC)cc2)nc2cnc(Nc3ccccc3)nc21,i,i,1e-09,2.38e-08M*,i,i
CCN1C(=O)/C(=C\N2CCCc3ccccc32)SC1=S,i,i,2.7e-09,2e-08M*,?,i
COc1ccc(-c2nnc(-c3ccc(N(C)C)cc3)o2)cc1,i,i,9.2e-09,i,?,i
O=C(CCC1COc2ccccc2O1)Nc1cccnc1 (stereo not given),i,i,1.96e-08,1.73e-08M*,i,i
Cc1ccc(N2C(=O)C3C(C2=O)C(C(=O)c2ccc(Cl)cc2)N2CCCC32)cc1 (stereo not given),i,i,3.5e-08,3.12e-08M*,i,?
CN(C)Cc1ccccc1-c1cncnc1Nc1ccccc1,i,i,4.69e-08,?,i,i
COc1cccc(/C=C/c2ccncc2)c1OC,i,i,2.72e-08,i,i,i
COc1ccc(C(=O)N2CCC3(CC2)CCN(c2ccccc2)CC3)cc1,i,i,1e-09,i,i,i
CCC(=O)c1ccc(OCC(=O)N2CCc3cc(OC)c(OC)cc3C2)cc1,i,i,5.8e-09,?,i,i
Cc1cc(C)n(-c2nc3c(c(=O)[nH]c(=O)n3C)n2Cc2ccccc2)n1,i,i,1e-09,?,i,i
CCOC(=O)C1=C(C)NC(C)=C(C(=O)OC)[C@H]1c1cccc(Cl)c1Cl,i,i,1.03e-08,?,i,i
CCN1C(=O)/C(=C/N2CCc3ccccc32)SC1=S,i,i,1.28e-08,2.17e-07M*,i,1.27e-08M*
N#CC1=C(N)SC(N)=C(C#N)C1CCc1ccccc1,i,i,1.18e-08,1.21e-08M*,i,i
